Reference: the supplement of paper PMC9446081
The whole screen tested about 39,000 compounds, of which about 220 (0.56%) showed activity. The sample holds actives, similar compounds and a random draw of the others, so the mix is not that of the screen. Values without a mark were called inactive.

tested on: Escherichia coli K-12 BW25113; assay: relative growth (OD600 normalised to plate interquartile mean) (fraction); higher = less growth inhibition, active = 0.2 or less; details: 50 µM; LB; incubation time: overnight (16-24 h)
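Note: Wild-type cells incubated without shaking, value is the mean of two biological replicates.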

| Structure (SMILES) | relative growth |
| --- | --- |
| NS(=O)(=O)c1cc(-c2nn[nH]n2)c(NCc2cccs2)cc1Cl | 0.965 |
| CN1C(=O)c2cc(NC(=O)c3cccs3)ccc2OC[C@H]2O[C@H](CC(=O)NCC(F)(F)F)CC[C@H]21 | 1 |
| O=c1c(O[C@@H]2O[C@H](CO)[C@@H](O)[C@H](O)[C@H]2O)c(-c2ccc(O)c(O)c2)oc2cc(O)cc(O)c12 | 1.04 |
| CC[C@H]1OC(=O)[C@H](C)[C@@H](O[C@H]2C[C@@](C)(OC)[C@@H](O)[C@H](C)O2)[C@H](C)[C@@H](O[C@@H]2O[C@H](C)C[C@H](N(C)C)[C@H]2O)[C@](C)(O)C[C@@H](C)CN(C)[C@H](C)[C@@H](O)[C@]1(C)O | 0.0562 (active) |
| Cc1ccc(S(=O)(=O)N(C)C[C@@H]2Oc3c(NC(=O)Nc4cccc5ccccc45)cccc3C(=O)N([C@H](C)CO)C[C@@H]2C)cc1 | 1 |
| O=C(C[C@@H]1CC[C@@H]2[C@H](COC[C@@H](O)CN2S(=O)(=O)c2cccc(Cl)c2)O1)N1CCOCC1 | 1.01 |
| CN1CCN(C(=O)C[C@H]2CC[C@@H]3[C@H](COC[C@H](O)CN3CC3CCCC3)O2)CC1 | 1 |
| CC[C@@H]1OC(=O)[C@@H](C)[C@H](O[C@H]2C[C@@](C)(OC)[C@@H](O)[C@H](C)O2)[C@@H](C)[C@H](O)[C@@](C)(O[C@@H]2O[C@H](C)C[C@H](N(C)C)[C@H]2O)C[C@H](C)C(=O)[C@@H](C)[C@H](O)[C@@]1(C)O | 0.427 |
| CN(C)CCC=C1c2ccccc2COc2ccccc21.Cl | 1.03 |
| CCC1OC(=O)C(C)C(OC2CC(C)(OC)C(O)C(C)O2)C(C)C(OC2OC(C)CC(N(C)C)C2O)C(C)(O)CC(C)CN(C)C(C)C(O)C1(C)O (stereo not given) | 0.0435 (active) |
| CO[C@@]12[C@H](COC(N)=O)C3=C(C(=O)C(C)=C(N)C3=O)N1C[C@@H]1N[C@@H]12 | 1.01 |
| C[C@@H]1CN([C@H](C)CO)C(=O)c2cc(NC(=O)NC3CCCCC3)ccc2O[C@@H](C)CCCCO[C@H]1CN(C)Cc1ccncc1 | 1.02 |
| COc1ccc2c3c([nH]c2c1)[C@H](CO)N(C[C@]13CN(C1)C(=O)Cc1cccnc1)S(=O)(=O)c1ccc(cc1)C | 0.987 |
| CC[C@@H](C)[C@H]1O[C@@]2(CC[C@@H]1C)C[C@H]1C[C@@H](CC=C(C)[C@@H](O[C@H]3C[C@@H](OC)[C@@H](O[C@H]4C[C@@H](OC)[C@@H](O)[C@@H](C)O4)[C@@H](C)O3)[C@@H](C)C=CC=C3CO[C@H]4[C@@H](O)C(C)=C[C@@H](C(=O)O1)[C@]34O)O2.CO[C@H]1C[C@@H](O[C@@H]2[C@@H](OC)C[C@@H](O[C@@H]3C(C)=CC[C@@H]4C[C@@H](C[C@@]5(CC[C@@H](C)[C@H](C(C)C)O5)O4)OC(=O)[C@@H]4C=C(C)[C@H](O)[C@@H]5OCC(=CC=C[C@@H]3C)[C@@]45O)O[C@@H]2C)O[C@@H](C)[C@@H]1O | 1 |
| CNC1C(OC2C(OC3C(O)C(O)C(NC(=N)N)C(O)C3NC(=N)N)OC(C)C2(O)CO)OC(CO)C(O)C1O.O=S(=O)(O)O (stereo not given) | 0.0643 (active) |
| CCOC(=O)CCC(=O)O[C@H]1[C@H](O[C@@H]2[C@@H](C)[C@H](O[C@H]3C[C@@](C)(OC)[C@@H](O)[C@H](C)O3)[C@@H](C)C(=O)O[C@H](CC)[C@@](C)(O)[C@H](O)[C@@H](C)C(=O)[C@H](C)C[C@@]2(C)O)O[C@H](C)C[C@@H]1N(C)C | 0.0544 (active) |
| NCC1OC(OC2C(CO)OC(OC3C(O)C(N)CC(N)C3OC3OC(CN)C(O)C(O)C3N)C2O)C(N)C(O)C1O.O=S(=O)(O)O.O=S(=O)(O)O.O=S(=O)(O)O (stereo not given) | 1.2 |
| C[C@H](O)CC1=C[C@H](O)[C@@H](C)OC1=O | 1.01 |

| Structure (SMILES) | relative growth |
| --- | --- |
| CN[C@H]1[C@@H](O[C@H]2[C@@H](O[C@H]3[C@@H](O)[C@@H](O)[C@@H](NC(=N)N)[C@@H](O)[C@@H]3NC(=N)N)O[C@@H](C)[C@@]2(O)C=O)O[C@@H](CO)[C@@H](O)[C@@H]1O.CN[C@H]1[C@@H](O[C@H]2[C@@H](O[C@H]3[C@@H](O)[C@@H](O)[C@@H](NC(=N)N)[C@@H](O)[C@@H]3NC(=N)N)O[C@@H](C)[C@@]2(O)C=O)O[C@@H](CO)[C@@H](O)[C@@H]1O.O=S(=O)(O)O.O=S(=O)(O)O.O=S(=O)(O)O | 0.372 |
| CCC(=O)OC1C(OC2C(C)C(OC3CC(C)(OC)C(O)C(C)O3)C(C)C(=O)OC(CC)C(C)(O)C(O)C(C)C(=O)C(C)CC2(C)O)OC(C)CC1N(C)C.CCCCCCCCCCCCOS(=O)(=O)O (stereo not given) | 0.953 |
| NC[C@H]1O[C@H](O[C@H]2[C@H](O[C@@H]3O[C@H](CO)[C@@H](O)[C@H]3O)[C@@H](O)[C@H](N)C[C@@H]2N)[C@H](N)[C@@H](O)[C@@H]1O | 0.515 |
| COC1C(OC(N)=O)C(O)C(Oc2ccc3c([O-])c(NC(=O)c4ccc(O)c(CC=C(C)C)c4)c(=O)oc3c2C)OC1(C)C.[Na+] (stereo not given) | 0.701 |
| CC(=O)OCC1=C[C@@H]2OC(=O)C3=CO[C@@H](O[C@H]4O[C@H](CO)[C@@H](O)[C@H](O)[C@H]4O)[C@H]1[C@@H]32 | 1.01 |
| C[C@H](CO)N1C[C@H](C)[C@@H](CN(C)C(=O)Nc2cccc3ccccc23)OCCCC[C@H](C)Oc2ccc(NS(C)(=O)=O)cc2C1=O | 1.01 |
| NCC[C@H]1CC[C@H](NC(=O)NC2CCCCC2)[C@H](CO)O1 | 0.986 |
| CCCCCCCCCCCCCCCCCCCC(=O)N[C@H]1CC[C@@]2(C)[C@@H](C1)C[C@@H](O)[C@@H]1[C@@H]2C[C@H](O)[C@]2(C)[C@@H]([C@H](C)CCC(=O)O)CC[C@@H]12 | 1.02 |
| CC(C)NC(=N)NC(=N)Nc1ccc(Cl)cc1.Cl | 0.965 |
| CNC1CCC(c2ccc(Cl)c(Cl)c2)c2ccccc21.Cl (stereo not given) | 0.261 |
| C/C=C\C1=C(C(=O)O)N2C(=O)[C@H](NC(=O)[C@@H](N)c3ccc(O)cc3)[C@@H]2SC1 | 0.912 |
| NCC1OC(OC2C(CO)OC(OC3C(O)C(N)CC(N)C3OC3OC(CO)C(O)C(O)C3N)C2O)C(N)C(O)C1O.O=S(=O)(O)O (stereo not given) | 0.915 |
| CO[C@@]12[C@@H]3N[C@@H]3CN1C1=C(C(=O)C(N)=C(C)C1=O)[C@@H]2COC(N)=O | 0.0651 (active) |
| CN(C)C(=O)[C@H]1C[C@@H]2CCN(S(C)(=O)=O)C[C@H]2O1 | 0.988 |
| CC1CCC2(C)C(C=O)=CCCC2C1(C)CC1OC(O)C(=O)C12CO2 (stereo not given) | 0.0462 (active) |
| NC(=O)[C@@H]1CC[C@@H]2CN1C(=O)N2OS(=O)(=O)O | 0.19 (active) |
| NC(=O)c1cc[n+](CC2=C(C(=O)[O-])N3C(=O)C(NC(=O)C(c4ccccc4)S(=O)(=O)[O-])C3SC2)cc1.[Na+] (stereo not given) | 1.08 |
